# According to PubChem BioAssay (NCI):
# The panel holds about 79,000 compounds, 15% with a hit somewhere; the sample as a whole holds those more often. Values without a mark were called inactive. Rule as the data show it: active = growth inhibition above about 70%; inactive = the rest.
# Experiment: NCI Yeast Anticancer Drug Screen. Data for the rad50 strain (AID 155);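 also: 0% = growth of vehicle-only cultures of the same strain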
# Details: S. cerevisiae rad50 strain growth inhibition; at 1.2 µM; hits give high values
# In short: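 Compounds were tested on a yeast strain with an engineered DNA damage repair alteration; the reported value is growth inhibition normalised to vehicle treatment.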
row,Compound,growth inhibition
1,O=CC=C(c1ccccc1)c1ccccc1,8%
2,FC(F)(F)c1nc2nc(Cl)c(Cl)nc2n1CCCN1CCOCC1,5%
3,BrCC[P+](c1ccccc1)(c1ccccc1)c1ccccc1,-36%
4,N#CSc1ccc(S(N)(=O)=O)cc1,-55%
5,O=[N+]([O-])c1ccc2nc3ccccc3cc2c1,1%
6,O=C(NC(Nc1ccc(F)c(Cl)c1)(C(F)(F)F)C(F)(F)F)C(C(F)(F)F)C(F)(F)F,8%
7,O=C(/C=C\c1ccc(Cl)cc1Cl)c1cccs1,-1%
8,O=C(NCCCCNCCCNC(=O)c1cc(-c2ccccc2)nc2ccccc12)c1cc(-c2ccccc2)nc2ccccc12,-5%
9,NC(=NCc1ccccc1)N/N=C\c1ccnc2ccccc12,1%
10,CCCCN(CCCC)CCSc1ccc(Cl)cc1,-18%
11,COc1cc(C2C3=C(COC3=O)Oc3cc4c(cc32)OCO4)ccc1O (stereo not drawn),0%
12,C#CCCCc1ccccc1,-48%
13,CCc1ccc(NS(=O)(=O)c2ccccc2)c([N+](=O)[O-])c1,3%
14,COc1ccc(C2c3cc4c(cc3OC(C)(O)C2C)OCO4)c(OC)c1 (stereo not drawn),0%
15,COC(=O)c1ccc(CCC2=CC(=O)C(Br)=CC2=O)cc1,-3%
16,NNC(=O)CCc1ccc2ccc3ccccc3c2c1,0%
17,Cn1c2ccccc2c(=O)c2cc(NC(=O)CCCCC(=O)Nc3ccc4c(c3)c(=O)c3ccccc3n4C)ccc21,0%
18,CC(CC(C)(C)[N+](C)(C)C)[N+](C)(C)C (stereo not drawn),1%
